VACV Venus inh: qHTS for Stage-Specific Inhibitors of Vaccinia Orthopoxvirus: Venus Reporter Primary qHTS; Vaccinia virus Venus reporter expression, fluorescence; 330,000 compounds, 0.46% hits; Potency, µM (titrated, usually from 36.5 µM), actives largely listed as inhibitors; AID 720580, 2013; calls by dose curve; tested in A549 cells; further: nearly all actives have a fitted effect of over 30% in size
Pf growth 48h: Primary qHTS for delayed death inhibitors of the malarial parasite plastid, 48 hour incubation; P. falciparum luciferase growth in erythrocytes, 48 h; Potency, µM (top dose mostly 28.7 µM), actives largely listed as inhibitors; 310,000 compounds, 5.9% hits; AID 504832, 2011
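Read-out is firefly luciferase luminescence from an integrated reporter in P. falciparum, so falling signal marks reduced parasite growth. Infected erythrocytes were at 2% hematocrit and 0.1% parasitemia (final) in Albumax-supplemented RPMI 1640.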
NS1 function inh: qHTS Assay for Inhibitors of Influenza NS1 Protein Function. Potency, µM (series often up to 46.1 µM). 270,000 compounds, 0.4% hits; calls by dose curve; further: actives are rising curves; nearly all actives have a fitted effect of over 50% in size
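Growth recovery, yeast-based: influenza A NS1 expressed in S. cerevisiae causes slow growth, and suppressors are detected by OD600. The parent strain without NS1 is used as positive control.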
VACV mCherry inh: qHTS for Stage-Specific Inhibitors of Vaccinia Orthopoxvirus: mCherry Reporter Primary qHTS. Vaccinia virus mCherry reporter infection, fluorescence. Potency, µM (highest dose often 36.5 µM), actives largely listed as inhibitors. 310,000 compounds, 0.63% hits. AID 720579, 2013; calls by dose curve; tested in A549 cells; further: nearly all actives have a fitted effect of over 35% in size
HCV inhibitor: qHTS Assay for Inhibitors of Hepatitis C Virus (HCV); Huh7.5.1 HCVcc-Cre infection, luciferase reporter, 44 h; Potency, µM (titrated, usually from 41.8 µM), hits mostly inhibitors; 340,000 compounds, 3.4% hits
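Infectious HCV cell culture screen: compound-treated cells (1,000/well, pre-plated 4 h) are infected with HCVcc-Cre at roughly 0.5 moi and grown 44 h. Infection is quantified by luciferase signal after 15 min substrate incubation at room temperature.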
Pf growth 96h: Primary qHTS for delayed death inhibitors of the malarial parasite plastid, 96 hour incubation. 320,000 compounds, 6.9% hits. Potency, µM (highest dose often 28.7 µM), hits mostly inhibitors. AID 504834, 2011. P. falciparum luciferase reporter growth, 96 h
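Two-generation exposure (96 h) targets delayed-death phenotype. Reporter parasites carrying integrated firefly luciferase, in red cells at 2% hematocrit and 0.05% parasitemia final, kept at 37 C, 5% CO2; luminescence loss indicates inhibition.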
Large screens that a line does not name were inactive; ! = a repeat was not active. Rows were chosen to be rich in hits. Some 11% of all compounds tested hit in one or more screens of this group. Unless noted, the call rests on the fitted dose curve; in most records, active means well fitted inhibition curve with a large enough effect; inconclusive means small, poorly fitted or top-dose-only effect, or another doubt; inactive means no such curve, though single readings can be large or run the other way.

N[C@@H]1C[C@H]1c1ccccc1	none (no result: NS1 function inh)
CC[C@H](C)[C@@H](C(=O)NCCCCCCCCCCC(=O)N1CCN(C(=O)OC(C)(C)C)CC1)n1cc(CCCCCNC(=O)OC(C)(C)C)nn1	VACV Venus inh inconclusive, Pf growth 48h 1.5µM, VACV mCherry inh inconclusive, HCV inhibitor inconclusive, Pf growth 96h 1µM (no result: NS1 function inh)
Cc1c(C)c2c(OCC(=O)N3CCC(O)CC3)cc3c(c2oc1=O)CCC(C)(C)O3	Pf growth 48h 13.1µM, HCV inhibitor inconclusive, Pf growth 96h 7.38µM
Cc1nc2ccc(NC(=O)c3cccnc3)cc2s1	HCV inhibitor inconclusive (no result: NS1 function inh)
N#CC1=C(SCC(=O)NC23CC4CC(CC(C4)C2)C3)NC(=O)C(C#N)C12CCCCC2 (stereo not drawn)	VACV Venus inh 12.6µM, Pf growth 48h inconclusive, NS1 function inh inconclusive, VACV mCherry inh 10µM, HCV inhibitor inconclusive, Pf growth 96h inconclusive
Cc1ccc(-c2c(C(=O)N3CCOCC3)oc(=O)c3ccccc23)cc1	Pf growth 96h inconclusive (no result: VACV Venus inh, Pf growth 48h, VACV mCherry inh)
CCC(NC(=S)NCc1ccc(F)cc1)c1ccccc1 (stereo not drawn)	Pf growth 48h 6.6µM, HCV inhibitor inconclusive, Pf growth 96h inconclusive (no result: VACV Venus inh, VACV mCherry inh)
O=C(/C=C/c1ccc(F)cc1)NC(=S)Nc1ccccc1	none
CCn1c(SCC(=O)NCCc2ccccc2)nc2sc3c(c2c1=O)CCN(C)C3	Pf growth 48h 1.7µM, HCV inhibitor inconclusive, Pf growth 96h 0.37µM
O=C(Cc1ccccc1)Nc1ccc(NC(=O)c2ccc(Br)cc2)cc1	Pf growth 96h inconclusive
CCN(CC)C(=O)c1ccc(NC(=S)NC(=O)CCc2ccccc2)cc1	VACV mCherry inh inconclusive, HCV inhibitor inconclusive
O=C(CCCN1C(=O)/C(=C/c2cccc(Br)c2)SC1=S)Nc1cccnc1	VACV mCherry inh inconclusive, HCV inhibitor inconclusive, Pf growth 96h inconclusive (no result: NS1 function inh)
CC1CC(C)CN(C(=O)c2cc(-c3ccncc3)nc3ccccc23)C1 (stereo not drawn)	Pf growth 48h 9.28µM, Pf growth 96h inconclusive (no result: NS1 function inh)
C[C@H](O)[C@@H](C(=O)N1CCN(C(=O)OC(C)(C)C)CC1)n1cc(CCCCNC(=O)OC(C)(C)C)nn1	none
N=c1c(C(=O)NC2CCCCC2)cc2c(=O)n3ccccc3nc2n1Cc1cccnc1	Pf growth 48h inconclusive, HCV inhibitor inconclusive
CCC1CCCCN1S(=O)(=O)c1ccc(S(=O)(=O)N(Cc2cccs2)C2CC2)cc1 (stereo not drawn)	Pf growth 48h 8.3µM, HCV inhibitor inconclusive
COc1ccc(-c2c(C(F)(F)F)oc3cc(OCC(=O)Nc4ccccc4C(F)(F)F)ccc3c2=O)cc1OC	Pf growth 48h inconclusive, Pf growth 96h inconclusive
CCN(CC)CCN(C(=O)c1cc2ccccc2cc1OC)c1nc2ccc(OC)cc2s1	Pf growth 48h inconclusive, HCV inhibitor 11.2µM, Pf growth 96h inconclusive (no result: VACV Venus inh, VACV mCherry inh)
Cn1c(NC(=O)c2cccc(Cn3cc(Cl)cn3)c2)nc2ccccc21	VACV mCherry inh inconclusive (no result: Pf growth 96h)
CNCCc1c[nH]c2ccc(O)cc12	HCV inhibitor 3.16µM (no result: Pf growth 48h, Pf growth 96h)
COc1ccc2c(c1)c(C(=O)CNc1nc(C)cs1)c(C)n2C	VACV Venus inh inconclusive, Pf growth 48h inconclusive, HCV inhibitor inconclusive, Pf growth 96h 2.94µM (no result: VACV mCherry inh)
COC(=O)C1=C(C)N(Cc2ccccc2)C(=NCC2CC2)N[C@H]1c1ccccc1	Pf growth 48h 9.28µM!
COc1ccc(/C=N/Nc2nc(C(=O)O)cs2)cc1	none (no result: VACV Venus inh, VACV mCherry inh)
COC(=O)c1c(C)[nH]c(C(=O)OCC(=O)NCC(C)C)c1C	VACV Venus inh inconclusive, HCV inhibitor inconclusive (no result: Pf growth 48h, VACV mCherry inh)
COc1cc(/C=C/C(=O)O)cc(OC)c1OC	none
CCOc1ccccc1NC(=O)CCSc1nc2n[nH]c(C)c2c(=N)n1-c1ccccc1Cl	Pf growth 48h 11.7µM, HCV inhibitor inconclusive (no result: VACV Venus inh, VACV mCherry inh)
Cc1ccc(-c2cc(-c3ccco3)c3c(N)c(C(=O)NN)oc3n2)cc1	Pf growth 48h 4.7µM, NS1 function inh inconclusive, HCV inhibitor inconclusive, Pf growth 96h inconclusive (no result: VACV Venus inh, VACV mCherry inh)
Cc1ccc(S(=O)(=O)Nc2cc(C)cn(Cc3ccc(F)cc3)c2=O)cc1	Pf growth 48h 0.21µM, VACV mCherry inh inconclusive, Pf growth 96h inconclusive
